The results in this text go back to ChEMBL document CHEMBL3433997, “St. Jude Leishmania screening dataset” (2016).

Holding throughout (assay type): functional
In assay [1] the target is Solute carrier family 2, facilitated glucose transporter member 1 (Homo sapiens) (UniProt P11166). The assay is described as follows: ST_JUDE_LEISH: Cytotoxicity at 2uM final concentration against transgenic Leishmania Mexicana promastigotes LmGLUT1 that are glucose transport deficient and complemented with the human glucose transporter GLUT1. Activity is measured by DNA content using SYBR green in vitro.
Solute carrier family 2, facilitated glucose transporter member 1 (Homo sapiens), sequence (P11166 whole entry): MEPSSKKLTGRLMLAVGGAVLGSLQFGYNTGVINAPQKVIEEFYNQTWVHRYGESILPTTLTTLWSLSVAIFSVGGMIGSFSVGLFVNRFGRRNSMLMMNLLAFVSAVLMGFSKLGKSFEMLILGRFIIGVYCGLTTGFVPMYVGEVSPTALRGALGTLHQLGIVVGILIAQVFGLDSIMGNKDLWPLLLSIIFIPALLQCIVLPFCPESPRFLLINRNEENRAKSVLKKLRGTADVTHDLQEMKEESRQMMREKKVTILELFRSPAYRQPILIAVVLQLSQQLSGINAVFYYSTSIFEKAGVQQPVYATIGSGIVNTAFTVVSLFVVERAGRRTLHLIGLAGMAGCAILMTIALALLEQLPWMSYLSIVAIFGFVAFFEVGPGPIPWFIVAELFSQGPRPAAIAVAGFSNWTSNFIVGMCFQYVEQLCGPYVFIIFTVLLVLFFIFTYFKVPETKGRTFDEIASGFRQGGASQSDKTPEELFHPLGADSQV

Assay [2] concerns the target Hexose transporter 1 (Plasmodium falciparum) (UniProt O97467). The assay is described as follows: ST_JUDE_LEISH: Cytotoxicity at 2uM final concentration against transgenic Leishmania Mexicana promastigotes LmPfHT that are glucose transport deficient and complemented with the Plasmodium falciparum hexose transporter. Activity is measured by DNA content using SYBR green in vitro.

Assay [3] addresses Glucose transporter (Leishmania mexicana) (UniProt O61059). In words: ST_JUDE_LEISH: Cytotoxicity at 2uM final concentration against transgenic Leishmania Mexicana promastigotes LmGT2 that are glucose transport deficient and complemented with the L. Mexicana glucose transporter 2. Activity is measured by DNA content using SYBR green in vitro.

For `C[C@@H](CC1CCCCC1)OC(=O)N[C@H]1CCN(C#N)C1`, the inhibition (usually the relative decrease from the control value, in per cent) was found to be 12.8% in assay [1], 8.07% in assay [2] and 7.29% in assay [3].

Turning to `Cc1ccc2c(c1C)NC(=O)C21NN=C(c2ccccc2)S1` (centres undefined), the inhibition was -1.86% in assay [1], -1.15% in assay [2] and -2.33% in assay [3].

As for `Cc1sc(C)c(C(F)(F)F)c1CNCCCNc1cc(=O)c2ccccc2[nH]1`, the inhibition in assay [1] was determined as 4.01%; in assay [2], 4.67%; in assay [3], 4.27%.

In the case of `CC(=O)Nc1ccc(Nc2cc(C)nc(Nc3ccc(NC(C)=O)cc3)n2)cc1`, the values for the inhibition in assay [1], in assay [2] and in assay [3] were 2.12%, 5.08% and 2.71%, respectively.

For `CN1CCN(c2cc3c(cc2Cl)CCN3C(=O)Cc2ccc(Cl)c(NC(=O)Nc3cccc([N+](=O)[O-])c3)c2)CC1`, the inhibition in assay [1] was -0.26%; in assay [2], -1.82%; in assay [3], 1.55%.

`CC(=O)Nc1cccc(C(=O)Nc2cccc(-c3ccc(-c4nc5cc(C(F)(F)F)ccc5[nH]4)s3)c2)c1`: the inhibition in assay [1] came out at 0.34%; in assay [2] it was 0.52%; in assay [3] it was 0.89%.

`COc1ccc(CNC2Cc3ccccc3C2)cc1-c1ccc(OC)c(S(=O)(=O)NCCN2CCCC2)c1`: the inhibition is 1.59% in assay [1], 1.67% in assay [2] and -1.29% in assay [3].

As for `Cc1cc(C=C(P(=O)(OC(C)C)OC(C)C)P(=O)(OC(C)C)OC(C)C)c2ccccc2c1O`, the inhibition in assay [1] came to 6.71%; in assay [2], 7.2%; in assay [3] it was 1.63%.

On to `Cc1cc(C)c(CON2C(=N)N=C(N)NC2(C)C)cc1C`, for which the inhibition in assay [1] was -0.51%; in assay [2] it was -0.15%; in assay [3], -0.63%.

For `CN1CCN(c2cc(NC(=O)Nc3cccc(Cl)c3Cl)ccc2Cl)CC1`, the results for the inhibition in assay [1], in assay [2] and in assay [3] were -2.56%, -2.86% and -2.68%, respectively.

As to `Oc1ccc(Cc2cc(Oc3c(I)cc(CCc4ncc[nH]4)cc3I)ccc2O)cc1`, the inhibition in assay [1] came out at 0.12%; in assay [2] it was 1.92%; in assay [3], 1.23%.

With `CC1(C)NC(N)=NC(=N)N1OCCc1ccccc1`, the inhibition in assay [1] turned out to be 1.18%; in assay [2], 0.77%; in assay [3], 0.66%.

`CCCCCCN1CCC(NCc2ccc(C(F)(F)F)cc2)CC1`: the figures for the inhibition in assay [1], in assay [2] and in assay [3] were 2.05%, 1.54% and 5.77%, respectively.

Turning to `CCc1nc(N)nc(N)c1CCCOc1ccccc1Cl`, the inhibition in assay [1] was 3.15%; in assay [2], 2.69%; in assay [3] it was -0.4%.

Consider `CCCc1cn2c3c(cc(C(=O)N[C@@H](Cc4ccccc4)[C@H](O)CNC4CCOCC4)cc13)N(C)S(=O)(=O)CC2`, for which the inhibition in assay [1] was 0.07%; in assay [2] it was 1.26%; in assay [3], -0.3%.

Regarding `O=C1CCCN1CCCNCc1ccc(-c2ccc(-c3nc4cc(C(F)(F)F)ccc4[nH]3)cc2)cc1`, the inhibition in assay [1] came out at 3.36%; in assay [2] it was 2.91%; in assay [3] it was 2.6%.

`COc1ccc(CC(=O)NC(CCN2CCC3(CCc4ccccc43)CC2)c2ccc(Cl)c(Cl)c2)cc1` (centres undefined): the values for the inhibition in assay [1], in assay [2] and in assay [3] were 0.25%, -0.66% and -0.93%, respectively.

`CN1CCc2cc(NS(=O)(=O)c3ccc(-c4ccc(Cl)s4)cc3)c(N3CCCCC3)cc2CC1`: the inhibition is -0.61% in assay [1], 0.7% in assay [2] and -2.07% in assay [3].

In the case of `CCCN(CCCN(CCCN(CCC)C(C)C)c1cc(C)nc(Nc2ccc(Cl)cc2)n1)C(C)C`, the inhibition turned out to be 9.21% in assay [1], 7.26% in assay [2] and 6.27% in assay [3].

As to `O=C(Nc1ccc(N2CCCCC2)c(Cl)c1)c1nc[nH]n1`, the inhibition in assay [1] is 2.18%; in assay [2], -0.39%; in assay [3], 1.65%.

`COc1ccc2c(NN=Cc3ccc(N(C)C)cc3)ccnc2c1`: the results for the inhibition in assay [1], in assay [2] and in assay [3] were 10.8%, 10.8% and 8.44%, respectively.

On to `C[C@@H](CC1CCCCC1)OC(=O)N(C)[C@H]1CCN(C#N)C1`, for which the inhibition in assay [1] is 14%; in assay [2], 8.54%; in assay [3] it was 8.86%.

As for `CC(C)CNCc1cccc(-c2ccc(CNc3ccc4ncccc4c3)cc2)c1`, the figures for the inhibition in assay [1], in assay [2] and in assay [3] were 1.45%, 1.19% and -0.62%, respectively.

For `CCc1c(C(=O)NC2CCC(N3CCC(c4ccccc4OC)CC3)CC2)[nH]c2ccc(OC)cc12` (centres undefined), the inhibition in assay [1] was 1.56%; in assay [2], 2.5%; in assay [3], 0.22%.

`CC(NC(=O)NC1CCC(CCN2CCCc3ccccc32)CC1)c1cccc2ccccc12` (centres undefined): the inhibition in assay [1] is 0.93%; in assay [2], 1.8%; in assay [3] it was -1.84%.

`Cc1cccc2nc(-c3ccc(-c4cccc(CN5CCN(c6ccc(C#N)cn6)CC5)c4)s3)[nH]c12`: the inhibition in assay [1] is 0.91%; in assay [2], -1.69%; in assay [3], 1.21%.

For the molecule `CC1(C)CCC(C)(C)c2c1ccc(C1CCN(CCCCNC(=O)c3ccc(-c4ccc(C#N)cc4)cc3)CC1)c2OCC(N)=O`, the results for the inhibition in assay [1], in assay [2] and in assay [3] were 3.73%, 4.26% and 4.33%, respectively.

With `Cc1cc(OCCCN2CCC(NS(=O)(=O)c3ccc(Cl)c(Cl)c3)CC2)c2ccccc2n1`, the figures for the inhibition in assay [1], in assay [2] and in assay [3] were 4.28%, 4.69% and 4.76%, respectively.

Turning to `O=C(NC1CCCCC1)N(Cc1cccc(-c2ccc(CNCc3ccc4c(c3)OCO4)cc2)c1)C1CCN(Cc2ccccc2)CC1`, the inhibition in assay [1] came to 8.67%; in assay [2] it was 5.99%; in assay [3], 3.16%.

In the case of `CCCC(C)NC(=O)[C@H]1CNCCN1C(=O)CCCc1ccccc1` (some centres undefined), the values for the inhibition in assay [1], in assay [2] and in assay [3] were 8.59%, 7.9% and 3.67%, respectively.

Consider `Cc1cc(N(C)C2CCN(C)C2)nc(Nc2ccccc2Cl)n1` (centres undefined), for which the figures for the inhibition in assay [1], in assay [2] and in assay [3] were 1.12%, 2.69% and 2.94%, respectively.

Consider `CCc1ccc(-c2nc3cc(NC(=O)c4cc([N+](=O)[O-])cc([N+](=O)[O-])c4)ccc3o2)cc1`, for which the inhibition in assay [1] is 2.33%; in assay [2], 1.19%; in assay [3], 2.3%.

Take `O=C(NCc1ccccc1)NC(CCCN1CCC(Oc2cccc(Cl)c2)CC1)c1ccc(Cl)c(Cl)c1` (centres undefined): the results for the inhibition in assay [1], in assay [2] and in assay [3] were 2.71%, -0.32% and -0.18%, respectively.
